The sample as a whole holds a higher share of hits than the screen did.
Methyltransferases – Primary Screen for Target Class Profiling of Small Molecule Inhibitors of Methyltransferases; hit rate 3.9% among 25,000; AID 1745853, 2022; purified enzyme, MTase-Glo SAH luminescence; hits give low values; calls only at 40 µM; call rule not given here
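Each enzyme was assayed with SAM and its substrate. SAH formation detected by MTase-Glo luminescence; single-point 40 uM screen[…].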
MTase-Glo ctr – counter-screen for methyltransferase inhibitors: coupling enzymes without methyltransferase | Potency, µM (top dose mostly 57.3 µM), without a hit: at the highest dose activity change, negative = inhibition, actives largely listed as inhibitors | shares compounds with Methyltransferases | MTase-Glo coupled enzymes, SAH conversion luminescence, no MTase | hit rate 6% among 180; active means well fitted inhibition curve with a large enough effect; further: potency means the concentration at half of the fitted maximal effect
Active calls of the source: *; [ ] = another dose, or the depositor's remark. On the % scale 0 is the no-effect control and ±100 the full control effect.

For CCCC1c2cccn2CCN1C(=O)Nc1cc(Cl)ccc1OC (configuration not stated) the results were Methyltransferases inactive.
`CN1C(=O)c2cc(C(=O)N3CCOCC3)nn2CC1(C)C(=O)NCc1ccccc1` (configuration not stated) gave Methyltransferases inactive.
`CCN1CCC[C@H]1CNC(=O)c1c(O)c(Cl)cc(Cl)c1OC` gave Methyltransferases inactive.
Screening Cc1ccc(CN2C(=O)c3ccc(-c4ccco4)n3CC2(C)C(=O)NC2CCCCCCC2)o1 (configuration not stated) returned Methyltransferases inactive.
For C=CCn1c(=O)c2ccc(C(=O)NC(C)CC)cc2n2c(=O)n(CC(=O)Nc3cccc(F)c3)nc12 (configuration not stated) the results were Methyltransferases inactive.
`CCCn1c(=O)c2ccc(C(=O)NC(C)CC)cc2n2c(=O)n(CC(=O)N(C)c3ccccc3)nc12` (configuration not stated) gave Methyltransferases inactive.
O=C(Cc1ccsc1)Nc1ccc2c(N3CCCC3)ncnc2c1 was read as Methyltransferases active and MTase-Glo ctr 0%.
For COc1cccc(-c2ccc(C(=O)N3CCC(NC(=O)N(C)C)CC3)cc2)c1 the results were Methyltransferases inactive.
`COc1ccc(CCN2C(=O)c3nc4ccccc4n3CC2(C)C(=O)NC2CCCCC2)cc1OC` (configuration not stated) gave Methyltransferases inactive.
COc1ccc(-c2nnc(-c3ccc(Cl)c(S(=O)(=O)N4CCCCC4)c3)o2)cc1OC was read as Methyltransferases inactive.
Screening CCCn1c(=O)c2ccc(C(=O)NC(C)CC)cc2n2c(SCC(=O)Nc3ccc(C)c(C)c3)nnc12 (configuration not stated) returned Methyltransferases inactive.
`COc1cccc(CN2CCCC3(CCN(C(=O)c4cnc(C)cn4)C3)C2)c1` (configuration not stated) gave Methyltransferases inactive.
For Cc1nc(CCNC(=O)[C@H]2CCC[C@H](O)C2)nc2c1CCC2 the results were Methyltransferases inactive.
Screening O=C(/C=C/c1ccc(O)c(O)c1)O[C@@H]1[C@@H](O)[C@H](OC2CCCCC2O)O[C@H](CO)[C@H]1O (some centres not stated) returned Methyltransferases inactive.
CCN1CCCC1CNC(=O)Cn1ccc2cc(S(=O)(=O)N3CCCCC3)ccc21 (configuration not stated) was read as Methyltransferases inactive.
Screening Cc1cc(C)cc(N2C(=O)c3ccc(-c4ccco4)n3CC2(C)C(=O)NC2CCCC2)c1 (configuration not stated) returned Methyltransferases inactive.
For O=C1NCCOCCN(C(=O)c2nccc3ccccc23)[C@H]2CCC[C@@H]12 the results were Methyltransferases inactive.
Fc1cccc(-c2nnn3c2nc(NCc2ccc4c(c2)OCO4)c2cc(Cl)ccc23)c1 was read as Methyltransferases inactive.
Screening COc1cccc(Nc2cc3c(cn2)CN(Cc2cccnc2)CCN3)c1 returned Methyltransferases active and MTase-Glo ctr -5%[85.7 µM].
CC(C)CCNC(=O)CCc1nnc2n(CCc3ccccc3)c(=O)c3ccccc3n12 was read as Methyltransferases inactive.
`CC1(C(=O)NC2CCCCCC2)Cn2c(cc3sccc32)C(=O)N1Cc1ccc2c(c1)OCO2` (configuration not stated) gave Methyltransferases inactive.
For COc1cc(OC)c(NC(=O)N2CCn3c(C)ccc3C2C(C)C)cc1Cl (configuration not stated) the results were Methyltransferases inactive.
`CCN(CCc1nc2ccc(C)cc2[nH]1)C(=O)c1ccccc1C1CCNC1` (configuration not stated) gave Methyltransferases active and MTase-Glo ctr 2%.
CCOCCCNC(=O)C1c2c(n(C)c3ccccc23)SCC(=O)N1c1cc(OC)cc(OC)c1 (configuration not stated) was read as Methyltransferases inactive.
Screening CC(C)NC(=O)c1sc(=S)n2c1[nH]c(=O)c1ccc(C(=O)NC(C)CCc3ccccc3)cc12 (configuration not stated) returned Methyltransferases inactive.
Screening CC1(C(=O)NC2CCCCCCC2)Cn2c(ccc2-c2ccco2)C(=O)N1Cc1ccccn1 (configuration not stated) returned Methyltransferases inactive.
For Cc1cnccc1NCCn1ccnc1-c1cc2n(n1)CCCNC2 the results were Methyltransferases active and MTase-Glo ctr -2%.
`CCCn1c(=O)c2ccc(C(=O)NC3CCCC3)cc2n2c(SCC(=O)Nc3ccccc3C)nnc12` gave Methyltransferases inactive.
Screening Cc1ccc(C)c(C(=O)Cn2nc3n(C(C)C)c(=O)c4ccc(C(=O)NCC(C)C)cc4n3c2=O)c1 returned Methyltransferases inactive.
`O=C(Nc1ccc2ncnc(N3CCCCC3)c2c1)c1cc(F)ccc1F` gave Methyltransferases active and MTase-Glo ctr 5.4µM*.
O=C(NCc1cccc(F)c1)c1nc2c(o1)CCN(CC1CCCC1)CC2 was read as Methyltransferases active and MTase-Glo ctr -2%[85.7 µM].
Screening CCCn1c(=O)c2ccccc2n2c(SCC(=O)NCc3ccccc3)nnc12 returned Methyltransferases inactive.
CCCn1c(=O)c2ccc(C(=O)NC(C)C)cc2n2c(SCc3ccccc3)nnc12 was read as Methyltransferases inactive.
Cc1cccc(-c2nnn3c2nc(N2CCSCC2)c2cc(Cl)ccc23)c1 was read as Methyltransferases inactive.
For CCc1ccc(-c2cc3n(n2)CC(C)(C(=O)NC2CCCCC2)N(c2ccc(OC)cc2)C3=O)cc1 (configuration not stated) the results were Methyltransferases inactive.
Screening O=C(c1cc(O)c(O)c([N+](=O)[O-])c1)c1ccccc1F returned Methyltransferases active.
`CCCCc1nc2c3ccccc3n(CC(=O)N3CCN(c4ccccc4F)CC3)c(=O)n2n1` gave Methyltransferases inactive.
COCCCN1C(=O)c2ccc(-c3ccco3)n2CC1(C)C(=O)NCc1ccccc1 (configuration not stated) was read as Methyltransferases inactive.
Screening O=C(Cc1ccc(-c2ccccc2)cc1)NC1CCC1 returned Methyltransferases inactive.
Screening CC1(C(=O)NCc2ccc(Cl)cc2)Cn2c(ccc2-c2ccco2)C(=O)N1Cc1ccc2c(c1)OCO2 (configuration not stated) returned Methyltransferases inactive.
Screening FC(F)(F)c1ccnc(N2CC[C@H](c3nnc(-c4ccncc4)o3)C2)n1 returned Methyltransferases active and MTase-Glo ctr -4%[85.7 µM].
`COc1cc2ncnc(Nc3cc(Br)c(O)c(Br)c3)c2cc1OC` gave Methyltransferases inactive.
Screening O=S(=O)(NCc1cccnc1-c1ccc(F)cc1)c1ccc(F)cc1 returned Methyltransferases inactive.
`COC(=O)c1nc(NC(=O)Cn2nc3c(cc2=O)CCCC3)sc1C(C)C` gave Methyltransferases active and MTase-Glo ctr -1%.
Screening CCCn1c(=O)c2ccc(Cl)cc2n2c(=O)n(Cc3ccccc3Cl)nc12 returned Methyltransferases inactive.
